Screening results deposited in PubChem BioAssay by Sanford-Burnham Center for Chemical Genomics.
CD11b adhes enh = CD11b/CD18-fibrinogen binding enhancement | P05107+P11215 | K562 CD11b/CD18 adhesion to fibrinogen, ATPlite luminescence | activation, % at 10 µM | 0.07% of 93,000 active | AID 1499;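 active = 10 µM primary screen giving 50% or more activity, confirmed by 40% or more on retest at that dose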
Target sequence (P05107 whole entry, looked up, other chains not shown): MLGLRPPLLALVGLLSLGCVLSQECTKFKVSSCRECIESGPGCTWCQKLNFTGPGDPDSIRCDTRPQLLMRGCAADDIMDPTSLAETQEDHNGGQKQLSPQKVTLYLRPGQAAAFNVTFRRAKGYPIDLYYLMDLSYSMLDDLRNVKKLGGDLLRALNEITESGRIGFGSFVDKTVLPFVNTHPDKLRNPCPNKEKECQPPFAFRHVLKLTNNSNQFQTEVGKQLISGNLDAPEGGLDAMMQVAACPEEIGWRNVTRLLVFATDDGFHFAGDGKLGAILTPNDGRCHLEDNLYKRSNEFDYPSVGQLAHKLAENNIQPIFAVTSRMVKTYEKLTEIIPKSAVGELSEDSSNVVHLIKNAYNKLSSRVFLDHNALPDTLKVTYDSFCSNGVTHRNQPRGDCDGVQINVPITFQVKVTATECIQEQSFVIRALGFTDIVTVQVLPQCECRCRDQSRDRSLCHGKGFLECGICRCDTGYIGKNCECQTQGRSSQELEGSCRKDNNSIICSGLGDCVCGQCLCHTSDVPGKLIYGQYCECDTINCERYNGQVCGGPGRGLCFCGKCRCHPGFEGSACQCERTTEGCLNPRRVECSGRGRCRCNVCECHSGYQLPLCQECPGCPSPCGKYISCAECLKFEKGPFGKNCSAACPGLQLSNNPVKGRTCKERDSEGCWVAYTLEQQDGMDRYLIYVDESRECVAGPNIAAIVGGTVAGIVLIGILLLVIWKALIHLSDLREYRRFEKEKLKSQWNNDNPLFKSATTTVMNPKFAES
CYP2C9 inhib = human CYP2C9 inhibition. AID 777. 20% of 96,000 active. CYP2C9 Supersomes, luciferin-H conversion, luminescence. inhibition, % at 5 µM;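 active = blocking of liver enzyme CYP2C9 beyond about 50% at 5 µM, limit read from the data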
CYP2C9 activ = CYP2C9 (human) activation. 1.4% of 96,000 active. activation factor at 5 µM. recombinant CYP2C9, luciferin-H conversion, luminescence; hits give high values; factor 1 = untreated enzyme, 0 = blocked. P11712. AID 1024;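 active = activation factor of 2 or more for CYP2C9 at a 5 µM dose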;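 note: 0 = sulfaphenazole-blocked wells and 1 = vehicle-only wells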
CYP2C19 inhib = human CYP2C19 inhibition; AID 778; 21% of 96,000 active; CYP2C19 Supersomes, luciferin-H EGE luminescence, 30 min; inhibition, % at 5 µM;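 active = CYP2C19 inhibition above a set limit at 5 µM in the primary screen, cut at about 50% in these data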;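 note: plate controls were negative control wells for no effect and 2.5 mM tranylcypromine positive control for full effect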
CYP2C19 activ = activators of human cytochrome P450 2C19; P33261; recombinant CYP2C19, luciferin-H EGE luminescence; hits give high values; 0 = fully inhibited enzyme, 1 = untreated enzyme; activation factor at 5 µM; 96,000 tested, under 10 active; AID 1025;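 active = activation factor of at least 2 at 5 µM in the primary screen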;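 note: 0 = wells with 2.5 mM tranylcypromine and 1 = vehicle-only wells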
Mac1 fbg inh = blocks human CD11b/CD18 adhesion to fibrinogen; 0.54% of 93,000 active; AID 1497; inhibition, % at 10 µM; P05107+P11215; K562 CD11b/CD18 adhesion to fibrinogen, ATPlite luminescence; Mn2+ added to activate the integrin;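 active = primary inhibition of 50% or more at 10 µM, then 40% or more on retest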
Active calls of the source: *; . = not tested or not shown. A selection: hits, their analogues and other compounds. The true share with any hit is near 28%.

SMILES	CD11b adhes enh	CYP2C9 inhib	CYP2C9 activ	CYP2C19 inhib	CYP2C19 activ	Mac1 fbg inh
CCOC(=O)c1c(N)nn(C(=O)C(C)(C)C)c1-c1ccccc1	-2.5	25.8	0.7	12.8	0.9	-10.0
CCOc1ccc(S(=O)(=O)N2CCC(C(N)=O)CC2)c2ccccc12	-1.6	58.6*	0.4	-4.3	1	-0.5
CC(C)C(c1nnnn1C1CCCC1)N1CCN(C(=O)c2ccco2)CC1 (stereo not given)	-0.3	50.3*	0.5	4.6	1	-25.1
CCOC(=O)C1CCN(C(=O)CN(c2ccc(Cl)c(C(F)(F)F)c2)S(C)(=O)=O)CC1	-3.5	-50.5	1.5	25.3	0.7	11.4
COC(=O)c1sc(NC(=O)Cc2cccs2)nc1C	3.1	57.4*	0.4	42.7	0.6	-5.6
CC1=CC(C)(C)N(C(=O)CSc2nnc(-c3ccc(C)cc3)o2)c2ccc(C)cc21	-1.3	94.8*	0.1	96.2*	0	23.8
O=C(Nc1ccc2c(c1)OCO2)C1CC(c2ccccc2Cl)=NO1 (stereo not given)	0.2	-75.1	1.8	94.5*	0.1	2.8
Cc1ccc(S(=O)(=O)c2nc(-c3ccco3)oc2SCC(=O)NCC2CCCO2)cc1 (stereo not given)	4.4	0.9	1	26.4	0.7	1.4
O=C(c1ccccc1F)N1CCN(c2ncccn2)CC1	.	30.7	0.7	36.1	0.6	.
O=C1c2ccccc2NC(c2ccccc2)N1c1ccc(O)cc1 (stereo not given)	-2.0	44.6	0.6	21.1	0.8	-5.4
COc1ccc(Cc2nnc(SCC(=O)Nc3ncc(C)s3)o2)cc1	-5.1	10.8	0.9	6.0	0.9	2.7
CCOc1ccc(Nc2ncnc3c2cnn3Cc2ccccc2)cc1	.	35.5	0.6	28.7	0.7	.
CN(c1cccc(NC(=O)CN(c2cccc(Cl)c2)S(=O)(=O)c2ccc(Cl)cc2)c1)S(C)(=O)=O	12.2	.	.	.	.	2.8
Cc1onc(-c2c(F)cccc2Cl)c1C(=O)Nc1cccc(Cn2cccn2)c1	2.1	51.7*	0.5	23.4	0.8	1.3
O=C1CC(SC(=Nc2ccccc2)Nc2ccccc2)C(=O)N1c1cccc(Cl)c1 (stereo not given)	.	42.6	0.6	28.6	0.7	.
CCCc1cc(=O)[nH]c(Nc2cc(OC)ccc2OC)n1	1.8	43.0	0.6	2.9	1	-10.5
COc1ccc(CCNC(=O)CN2C(=O)C3(OCCCO3)c3ccccc32)cc1OC	-5.4	22.5	0.8	58.8*	0.4	-4.6
Cc1cc(C)n(-c2ccc(C(=O)NCc3ccc4c(c3)OCO4)cc2)n1	-1.6	48.9	0.5	41.5	0.6	-17.9
COc1ccc(OC)c(S(=O)(=O)N2CCC(C(=O)NCCc3ccc(OC)c(OC)c3)CC2)c1	0.2	15.3	0.8	61.0*	0.4	-30.8
CCC(=O)N1CCN(c2ccc(Cl)cc2NC(=O)Cc2ccc(Cl)cc2)CC1	-0.4	45.2	0.5	51.2*	0.5	-4.1
O=C(Nc1ccc(-c2cc3ccccc3oc2=O)c(Cl)c1)c1cccnc1	1.8	-120.0	2.2*	22.2	0.8	11.7
COc1ccc(C(=O)NC(=S)NC(C)(C)C)cc1Br	.	2.5	1	11.4	0.9	.
Cc1cccc(C(=O)Nc2ccccc2SCC2CSc3nc4ccccc4c(=O)n32)c1 (stereo not given)	-3.2	10.2	0.9	21.6	0.8	17.1
CCN(c1ccccc1)S(=O)(=O)c1cnc[nH]1	-4.3	100.0*	0	98.4*	0	-1.8
CC1Cc2nc(SCC(=O)NC3CCCCC3)n(C)c(=O)c2S1 (stereo not given)	0.7	13.7	0.9	23.3	0.8	-11.2
SMILES	CD11b adhes enh	CYP2C9 inhib	CYP2C9 activ	CYP2C19 inhib	CYP2C19 activ	Mac1 fbg inh
CCOC(=O)c1ccc(NC(=O)C(=O)NCc2ccncc2)cc1	0.2	50.8*	0.5	42.2	0.6	-62.6
Cn1c(=O)n(CCc2ccccc2)c(=O)c2c1nc1n2CCCN1CCc1ccccc1	3.3	93.2*	0.1	92.2*	0.1	-7.1
CC(C)OCCCNS(=O)(=O)c1ccc2c(c1)oc(=O)n2C	-2.0	-12.7	1.1	36.6	0.6	-12.1
COc1ccc(N2C(C)=CS/C2=C(/C#N)c2nnc(N3CCOCC3)n2-c2ccccc2)cc1	2.3	16.1	0.8	17.0	0.8	-0.2
CCn1c(C(O)c2ccccc2)nc2ccccc21 (stereo not given)	-2.3	15.9	0.8	90.7*	0.1	3.3
O=C1C(=C2CCCCC2)SC(=S)N1Cc1ccco1	-2.4	49.1	0.5	59.9*	0.4	-4.7
CC(C)OC(=O)CSc1nnc2n1C(C)(C)Cc1ccccc1-2	4.8	52.9*	0.5	49.1	0.5	-8.9
CCOC(=O)N1CCC(NC(=O)c2cc(C(=O)NCC(OC)OC)ccc2CO)CC1	-1.5	-2.3	1	-3.5	1	-17.4
O=C(CCCOc1ccccc1)Nc1ccc(S(=O)(=O)N2CCOCC2)cc1	-2.0	70.2*	0.3	54.9*	0.5	3.9
COc1ccc(C(=O)NC2CCN(C(=O)NC3CCCCC3)CC2)cc1	2.4	6.8	0.9	12.7	0.9	-1.3
Cc1ccc2c(c1)C1CCCC3C1N2CC(=O)N3Cc1ccccc1 (stereo not given)	-1.5	100.1*	0	99.3*	0	40.5
Cn1c2c(c(=O)n(C)c1=O)C(CC(=O)Nc1ccccc1)C(=O)N2 (stereo not given)	2.6	25.8	0.7	40.3	0.6	-27.8
COc1ccccc1N1CCN(S(=O)(=O)c2ccccc2F)CC1	0.2	64.1*	0.4	63.8*	0.4	-22.6
COc1ccc(S(=O)(=O)N2CCC(C(=O)NCCc3ccc4c(c3)OCO4)CC2)cc1	-2.8	-111.8	2.1*	85.5*	0.1	-5.4
COc1cccc(NC(=O)C23CCC(C)(C(=O)O2)C3(C)C)c1 (stereo not given)	-2.9	0.0	1	-9.0	1.1	-3.1
CCC(CC)NC(=O)Cc1ccccc1[N+](=O)[O-]	-0.7	5.4	0.9	25.7	0.7	-6.5
O=C(Nc1ccccc1Cl)C1CCN(Cc2cnn(-c3ccccc3)c2-n2cccc2)CC1	2.1	23.0	0.8	18.1	0.8	-12.1
Cn1c(CN2CCOCC2)c(C#N)c2ccccc21	-3.8	-78.7	1.8	88.2*	0.1	1.5
COc1ccc(N(CC(=O)Nc2nc3ccc(C)cc3s2)S(=O)(=O)c2c(C)nn(C)c2C)cc1	4.1	48.3	0.5	36.8	0.6	4.0
CCOC(=O)c1ccc(NC(=O)C2CC2)cc1	-2.2	34.6	0.7	78.7*	0.2	0.5
O=C(CSc1nnnn1C1CCCCC1)NCCc1ccccc1	-3.6	14.9	0.9	9.3	0.9	-2.5
N#Cc1ccc(OCC(=O)NCCc2ccccn2)cc1	-1.6	4.2	1	-6.7	1.1	21.8
